# A selection: hits, their analogues and other compounds. The true share with any hit is near 18%.
# DT40 TDP1 no CPT = qHTS for Inhibitors of human tyrosyl-DNA phosphodiesterase 1 (TDP1): qHTS in cells in absence of CPT. DT40 Tdp1-/- hTDP1 cells, no CPT, ATP luminescence, 48 h. Potency, µM (highest dose often 46.2 µM), for inactives: at the highest dose activity change, negative = growth inhibition, hits mostly inhibitors. 420,000 tested, 15% active. AID 686978, 2013; note: potency is the fitted concentration of half-maximal effect; % is set by controls: 0 for no effect and ±100 for the full control effect; nearly all actives have a fitted effect of over 55% in size
#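 Chicken DT40 Tdp1-/- cells stably complemented with human TDP1 were seeded at 400 cells/well with DMSO in place of 20 nM camptothecin. After compound pinning, cells grew at least 48 hr at 37 °C; viability read by CellTiter-Glo luminescence.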
# IL1B secr inh = qHTS for Inhibitors of Inflammasome Signaling: IL-1-beta AlphaLISA Primary Screen. 360,000 tested, 4.7% active. activity change, % at 57.5 µM. THP-1 LPS/ATP IL-1B secretion, AlphaLISA, 16 h; hits give low values; in the data active = activity change below about -50%; inconclusive = mostly about -30% to -49%; note: % is set by controls: 0 for no effect and ±100 for the full control effect
#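 Secreted IL-1B measured by AlphaLISA bead assay after 16 h compound exposure of THP-1 cells; compounds (final up to 57.5 uM) added 1 h before LPS (250 ng/mL) and ATP (1.25 mM) stimulation; lower signal means less secretion.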
# TDP1 cell CPT = qHTS for Inhibitors of human tyrosyl-DNA phosphodiesterase 1 (TDP1): qHTS in cells in presence of CPT; chicken DT40 Tdp1-/-;hTDP1 cells + 20 nM CPT, ATP luminescence, 48 h; Potency, µM (highest dose often 46.2 µM), for the others: at the highest dose activity change, negative = growth inhibition, hits mostly inhibitors; 420,000 tested, 12% active; note: potency is the fitted concentration of half-maximal effect; % is set by controls: 0 for no effect and ±100 for the full control effect; nearly all actives have a fitted effect of over 55% in size
#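 Cell growth measured by CellTiter-Glo luminescence after a minimum 48 h, 37 C compound exposure with 20 nM CPT in Tdp1-knockout DT40 cells stably expressing hTDP1, seeded 400/well; qHTS titration format.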
# TGFb inhibitor = qHTS for Inhibitors of TGF-b | 410,000 tested, 1.2% active | AID 588855, 2011 | HepG2 CAGA-GFP TGF-b/SMAD3 reporter, GFP fluorescence, 18 h; TGF-beta stimulated, 500 pg/mL final | Potency, µM (series often up to 46.1 µM), for inactives: at the top dose activity, negative = inhibition, most hits filed as inhibitors; note: potency is the fitted concentration of half-maximal effect; % is set by controls: 0 for no effect and ±100 for the full control effect; nearly all actives have a fitted effect of over 65% in size
#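 Read-out: total well GFP (ex488/em500-530) summed from mean per-cell fluorescence. Cells: HEPG2 CAGA-GFP, 1% FBS DMEM, 18 h at 37 degrees C with 500 pg/mL final TGF-beta. Unstimulated wells served as the full-inhibition control; stimulated DMSO wells = 0%.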
# TDP1 inh = qHTS Assay for Inhibitors of Tyrosyl-DNA Phosphodiesterase (TDP1); Potency, µM (titrated, usually from 130 µM), for inactives: at the highest dose activity change, negative = inhibition, most hits filed as inhibitors; recombinant TDP1, AlphaScreen DNA substrate cleavage; 350,000 tested, 0.28% active; note: potency is the fitted concentration of half-maximal effect; % is set by controls: 0 for no effect and ±100 for the full control effect; nearly all actives have a fitted effect of over 40% in size
# Target sequence (Q9NUW8 whole entry, looked up): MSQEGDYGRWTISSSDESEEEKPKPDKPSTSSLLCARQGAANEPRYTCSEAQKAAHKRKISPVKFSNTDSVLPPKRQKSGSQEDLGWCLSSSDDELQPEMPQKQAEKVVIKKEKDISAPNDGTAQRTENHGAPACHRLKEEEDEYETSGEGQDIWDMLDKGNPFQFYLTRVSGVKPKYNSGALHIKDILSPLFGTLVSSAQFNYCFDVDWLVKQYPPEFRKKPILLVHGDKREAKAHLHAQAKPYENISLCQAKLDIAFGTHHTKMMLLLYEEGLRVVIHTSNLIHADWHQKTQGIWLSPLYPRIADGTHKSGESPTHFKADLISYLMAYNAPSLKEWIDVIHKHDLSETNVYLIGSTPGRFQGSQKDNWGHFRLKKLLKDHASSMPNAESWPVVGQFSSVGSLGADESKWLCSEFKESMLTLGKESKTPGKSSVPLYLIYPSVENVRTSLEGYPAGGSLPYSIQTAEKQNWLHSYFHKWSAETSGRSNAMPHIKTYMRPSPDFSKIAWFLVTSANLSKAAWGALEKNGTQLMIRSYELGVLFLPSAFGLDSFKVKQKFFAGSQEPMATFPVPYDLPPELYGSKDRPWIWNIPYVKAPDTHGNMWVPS
#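 Recombinant E. coli-expressed Tdp1 (1 nM) preincubated with compound 15 min at RT, then 5'-biotin/3'-phosphotyrosine-FITC DNA substrate (15 nM) added for 5 min. AlphaScreen beads (10 ug/ml) added, 10 min RT; tyrosine-FITC cleavage read as signal loss.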
# HepG2 viability = qHTS for Inhibitors of TGF-b: Cytotox Counterscreen; HepG2 CAGA-GFP viability, ATP luminescence, 18 h; AID 588856, 2011; Potency, µM (top dose mostly 46.1 µM), without a hit: at the top dose activity change, negative = cytotoxicity, actives largely listed as cytotoxic; 410,000 tested, 0.76% active; note: potency is the fitted concentration of half-maximal effect
#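 HepG2 CAGA-GFP cells (1000/well, DMEM with 1% FBS) received compound, then TGF-beta at 500 pg/mL final, and were incubated 18 hours at 37 degrees C. Viability was read by CellTiter-Glo luminescence. Media-only wells were set as complete cell-killing and DMSO as no toxicity.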
# Numbers without * were called inactive; i = inactive; ? = inconclusive; nt = no result shown; [ ] = dose if it differs, or a comment. Unless noted, calls come from the whole dose curve; as a rule, active = well fitted curve in the direction sought with a large enough effect; inconclusive = small, poorly fitted or top-dose-only effect, or another doubt; inactive = no such curve, though single readings can be large; an effect the other way counts as inactive or inconclusive.
SMILES,DT40 TDP1 no CPT,IL1B secr inh,TDP1 cell CPT,TGFb inhibitor,TDP1 inh,HepG2 viability
CC(C)c1ccc(N2C(=O)CC(Sc3ncccn3)C2=O)cc1 (stereo not given),?,-14.5,?,7.4%,nt,-1.6%
Cc1ncsc1C(=O)N1CCCC(C(=O)c2ccc3ccccc3c2)C1 (stereo not given),20.6µM*,i,23.1µM*,-8.1%,1.0%,10.7%
O=C(CN1C(=O)CSc2ncccc21)Nc1ccccc1F,1.9%,17.0,2.0%,-6.8%,4.2%,-2.9%
Cn1ccc(C(=O)NCC2CCC3(CCN(Cc4cc(F)cc(F)c4)CC3)O2)n1 (stereo not given),-21.5%,nt,-8.3%,nt,nt,nt
Cc1nc2ccc(NC(=O)c3cccc(S(=O)(=O)N4CC(C)OC(C)C4)c3)cc2s1 (stereo not given),11.6µM*,10.7,7.31µM*,-25.6%,5.1%,3.9%
CN1CCN(c2ncc3nc(-c4cccs4)c(=O)n(CCc4ccccc4)c3n2)CC1,-29.2%,nt,-12.8%,nt,nt,nt
Cc1nc(NCc2ccccc2)c2nc(-c3ccccc3)n(CCN3CCOCC3)c2n1,nt,nt,nt,nt,11.1%,nt
O=C1C=CC(=O)N1c1cccc(-c2ccccc2)c1,0.731µM*,-65.0*,0.651µM*,11.2µM*,-1.2%,-13.7%
Cc1ccc(-c2c3c(=O)n(C)c(=O)n(C)c3c3c(C(F)(F)F)nc4ccccc4n23)cc1,?,nt,?,10.4%,-3.2%,-1.4%
COC(=O)c1cc(S(=O)(=O)NCC2CCN(CCc3ccc(OC)cc3)CC2)cn1C,-0.8%,?,-3.7%,2.9%,4.8%,-3.2%
CCOCCCn1c(=NC(=O)c2ccco2)c(C(=O)OCC)cc2c(=O)n3cccc(C)c3nc21,11.6µM*,-20.1,16.4µM*,-8.2%,5.6%,3.2%
COc1ccc(Cc2nc3ccc(C(=O)N4CCN(C)C(C)C4)cc3o2)cc1OC (stereo not given),18.4µM*,-1.1,?,-8.3%,1.9%,-0.1%
Cc1nn(-c2ccccc2)c2sc(C(=O)Nc3ccccc3Br)cc12,nt,nt,nt,-2.0%,-6.3%,-30.7%
CCc1nc2ccc(C(=O)NC3CCC(C)CC3)cc2nc1CC (stereo not given),-19.9%,-3.3,?,1.5%,-0.4%,1.7%
COc1ccccc1COCC(O)CNCCc1ccc(C(F)(F)F)cc1 (stereo not given),?,-77.5*,?,?,nt,-87.3%
Cc1occc1C(=O)N1CCN(c2ccccc2)CC1,-0.2%,1.7,-23.7%,-27.3%,2.5%,-4.6%
C=CCN(CC=C)Cc1c(O)ccc2c(=O)c(-c3ccccc3)coc12,?,10.7,?,6.7%,3.5%,0.1%
COc1ccc(CC2(c3ccccc3)NC(=O)NC2=O)cc1 (stereo not given),?,59.5,?,6.5%,nt,10.9%
Cc1ccc(CNc2ncnc3c2nc2n3CCCC2)cc1,?,nt,?,?,2.5%,-34.0%
Cc1cc(Nc2cccc(F)c2)n2nc(-c3ccco3)nc2n1,?,nt,18.4µM*,?,1.2%,-14.6%
Cc1ccc(C2c3c(-c4cc(C)ccc4O)n[nH]c3C(=O)N2Cc2ccco2)cc1 (stereo not given),?,nt,23.1µM*,?,12.3%,-111.4%
CCc1ccc(-n2c(CCC(=O)O)ccc2-c2ccc(F)cc2)cc1,-19.8%,nt,2.0%,?,nt,-16.6%
Cn1c(/C=N/O)nc2ccccc21,3.6%,0.0,8.7%,2.0%,nt,-4.2%
Cc1cc(C)n(-c2ccc(C(=O)Nc3cc(S(=O)(=O)N(C)C)ccc3Cl)cc2)n1,?,-24.2,16.4µM*,-19.3%,3.2%,-7.6%
CN(C)Cc1c(C(=O)N/N=C/CCc2ccccc2)nnn1-c1nonc1N,25.4%,8.1,6.7%,8.0%,-9.4%,13.9%

# Assay outcomes: PubChem BioAssay, National Center for Advancing Translational Sciences (NCATS)
